GDH-TPI counter-1 – counter-screen for M. tuberculosis FBA inhibitors: GDH-TPI coupled enzymes. GDH-TPI coupled enzyme counterscreen, NADH absorbance. inhibition, % at 4.8 µM. 1.2% of 360,000 active; in the data active means inhibition above about 30%;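 further: 0% = DMSO wells and 100% = wells lacking the enzyme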
BJeLR lethal – kills HRASV12-expressing BJeLR cells. BJeLR (HRASV12) viability, CellTiter-Glo ATP luminescence, 48 h. inhibition, % (test concentration not listed). 0.17% of 300,000 active. AID 1554; in the data active means inhibition above about 50%
FBA Mtb inh – inhibitors of M. tuberculosis fructose-bisphosphate aldolase; purified M. tuberculosis FBA, fluorescence read-out; inhibition, % at 1 µM; 2.3% of 360,000 active;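 further: 0% = vehicle and 100% = reference inhibitor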
Target sequence (P9WQA3 whole entry, looked up): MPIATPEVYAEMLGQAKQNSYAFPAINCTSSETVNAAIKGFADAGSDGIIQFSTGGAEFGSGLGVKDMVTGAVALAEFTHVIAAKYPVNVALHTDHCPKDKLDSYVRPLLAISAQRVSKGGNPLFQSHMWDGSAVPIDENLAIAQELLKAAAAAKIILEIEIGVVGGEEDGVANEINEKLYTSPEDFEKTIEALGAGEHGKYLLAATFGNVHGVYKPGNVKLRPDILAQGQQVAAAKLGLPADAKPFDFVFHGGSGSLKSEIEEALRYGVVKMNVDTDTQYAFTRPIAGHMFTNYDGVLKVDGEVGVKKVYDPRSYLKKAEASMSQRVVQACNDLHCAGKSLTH
PrPC TRFRET – inhibitors of human cell surface prion protein PrPC | inhibition, % at 13.8 µM | P04156 | AID 720596 | TR-FRET read-out | 0.43% of 370,000 active; in the data active means inhibition above about 24%; further: 0% = median of the test wells and 100% = reference compound wells
RecA intein inh – inhibitors of M. tuberculosis RecA intein splicing; inhibition, % (concentration not given with the values); 0.75% of 290,000 active; cell-free RecA intein splicing, fluorescence; P9WHJ3; in the data active means inhibition above about 30%;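 further: 0% = vehicle wells and 100% = reference inhibitor control wells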
Mtb FBA inh conf – confirmation of M. tuberculosis fructose-bisphosphate aldolase inhibitors; shares compounds with FBA Mtb inh; inhibition, % at 1 µM; AID 651616; 78% of 5,600 active; purified M. tuberculosis FBA, fluorescence read-out;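 further: 0% = vehicle wells and 100% = reference inhibitor wells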
GDH-TPI counter-2 – counter-screen for M. tuberculosis FBA inhibitors: GDH-TPI coupled enzyme inhibition | shares compounds with FBA Mtb inh | GDH-TPI coupled enzyme counterscreen, fluorescence | inhibition, % at 1 µM | 81% of 5,600 active; in the data active means inhibition above about 10%
GDH-TPI dose – GDH-TPI dose response counter-screen for Mtb FBA. IC50, µM. 79% of 170 active. GDH-TPI coupled enzyme assay, fluorescence, artifact counterscreen. shares compounds with FBA Mtb inh; call rule not given here
Starred values were filed as active, the others as inactive; nt = no result given; + = active, no number. Only some compounds are listed: those with a hit (about 4.2% of all), similar ones and a draw of the others. Unless noted, no stated cut-off is given here; in the data, active means inhibition above about 27%; inactive means the rest.

SMILES | GDH-TPI counter-1 | BJeLR lethal | FBA Mtb inh | PrPC TRFRET | RecA intein inh | Mtb FBA inh conf | GDH-TPI counter-2 | others
Cc1cc(C)cc(N2CN=c3s/c(=C\c4ccco4)c(=O)n3C2)c1 | 27.9 | -0.4 | -0.4 | -1.4 | -2.0 | nt | nt
CN(C)c1cc(NC(=O)CNC(C)(C)C)c2ccccc2n1 | 0.8 | -5.2 | 22.2 | -2.6 | -0.7 | nt | nt
CCOCCCNC(=S)NCCCNc1nc2c(C)c(C)ccc2cc1C#N | 2.2 | nt | 47.4* | -6.4 | nt | 110.9* | 79.0*
C=CCNC(=S)N(C)[C@H]1C[C@H]2c3cc(-c4ccccc4C)ccc3CCN2C[C@H]1[C@H](C)O | nt | nt | nt | -1.1 | nt | nt | nt
COC(=O)c1cc(NC(=O)CSc2nnc(CN3CCOCC3)n2C)ccc1Cl | -6.1 | 1.0 | -2.8 | -5.2 | -3.4 | nt | nt
Cc1cc(OCC(=O)N2CCC(C(=O)O)CC2)c2c(C)c(C)c(=O)oc2c1 | 8.8 | 2.1 | 86.6* | -4.3 | -2.4 | -5.2 | -6.5
FC(F)(F)c1ccc(Sc2nnc(-c3cccs3)n2CC2CCCO2)nc1 (stereo unspecified) | 6.1 | -7.5 | 83.2* | 8.6 | -0.6 | 98.5* | 68.8*
Cc1cc(C)c(C(O)c2ncc(-c3cccc4ccccc34)[nH]2)c(C)c1 (stereo unspecified) | 14.3 | nt | 57.0* | 5.2 | nt | 89.2* | 69.0*
Nc1cc(-c2ccc(Br)cc2)nc2cc(-c3ccccc3)nn12 | 3.8 | 4.1 | 8.9 | 17.1 | -0.5 | nt | nt
C[C@H]1[C@@H](NCc2ccccc2)CC[C@@]23CCCN2C(=O)CCC[C@@H]13 | nt | nt | nt | 1.4 | nt | nt | nt
COC(=O)c1sccc1NC(=S)Nc1ccc(F)cc1F | 5.8 | 1.4 | 69.9* | 5.1 | 0.3 | 79.2* | 50.9*
COc1ccc(CC(=O)Nc2ccc3c(c2)C(=O)N(CCC(=O)O)C3=O)cc1 | 2.3 | -0.4 | -1.4 | -8.7 | 0.7 | nt | nt
Cc1ccc(S(=O)(=O)NC(=O)ON=Cc2ccc3c(c2)OCO3)cc1 | nt | nt | nt | -1.2 | nt | nt | nt
CCn1c(SCc2c(F)cccc2F)nc2sc3c(c2c1=O)CCCC3 | nt | nt | nt | 3.1 | nt | nt | nt
N#CC(C(=O)CCN1C(=O)C2CC=CCC2C1=O)c1nc2ccccc2[nH]1 (stereo unspecified) | 18.9 | 2.3 | 47.3* | 3.5 | nt | 26.0 | 19.9*
Cc1ccc(CNC(=O)CN(C(=O)C2(C)CC(=O)N=C3C=CC=CN32)c2cc(C)ccc2C)cc1 (stereo unspecified) | 21.6 | 5.2 | 90.6* | -2.7 | 1.3 | + | +
CCCCOCCCNS(=O)(=O)c1ccccc1 | -11.7 | 3.1 | -0.8 | 0.7 | 1.0 | nt | nt
CC(C)C[C@H]1COc2cc(Br)ccc2S(=O)(=O)N1Cc1cn(Cc2ccco2)nn1 | nt | nt | nt | 5.5 | nt | nt | nt
O=c1c2ccccc2c(/C=N/c2n[nH]c(CCCO)n2)c(O)n1-c1ccccc1Cl | 8.2 | 5.6 | 30.3* | -0.5 | -16.1 | 73.4* | 57.4*
Cc1cnc(NC(=O)c2cc3c(s2)CCCC3)s1 | 17.6 | 6.5 | -2.7 | 8.5 | -4.6 | nt | nt
COc1ccc(C2CC(c3ccc(Br)cc3)Nc3nc(N)nn32)cc1 (stereo unspecified) | 0.5 | -1.4 | 1.9 | 2.5 | nt | nt | nt
COC(=O)[C@@]12CCCCC=C1N(CCc1ccc(Cl)cc1)C(=O)[C@H]2CC(=O)NCc1ccc(C)o1 | nt | nt | nt | -2.6 | nt | nt | nt
Cc1cccc(Oc2nc3ccccn3c(=O)c2/C=C(\C#N)C(=O)NC2CCS(=O)(=O)C2)c1 (stereo unspecified) | 3.3 | 4.9 | 17.9 | -7.1 | -33.0 | nt | nt
Cc1ccc2c(c1)C1CS(=O)(=O)N(CCc3ccccc3)CN1C2 (stereo unspecified) | nt | nt | nt | -5.0 | nt | nt | nt
O=C(COc1ccc2ccc(=O)oc2c1)N1CCC(C(=O)O)(c2ccccc2)CC1 | 1.0 | -2.1 | 27.1* | -3.0 | 19.9 | + | +
SMILES | GDH-TPI counter-1 | BJeLR lethal | FBA Mtb inh | PrPC TRFRET | RecA intein inh | Mtb FBA inh conf | GDH-TPI counter-2 | others
Nc1nc2n(n1)C(c1cccs1)CC(c1ccc(Br)cc1)N2 (stereo unspecified) | 8.2 | -1.5 | 48.1* | -2.7 | 3.0 | 15.9 | 9.0 | GDH-TPI dose=7.84*
COC(=O)[C@]12C[C@H](CC(=O)N3CCN(C(=O)c4ccco4)CC3)C(=O)N(Cc3cccc4ccccc34)C1=C[C@H](COCc1ccccc1)O[C@@H]2C | nt | nt | nt | -9.1 | nt | nt | nt
N#Cc1c(N(CCO)CCO)nc(N)c2c(N)nc3c(c12)CC(=O)N3CC1CCCO1 (stereo unspecified) | 20.2 | 6.7 | 36.7* | -7.0 | -44.1 | 171.3* | 151.9*
NC(=O)c1ccsc1NC(=O)COC(=O)c1ccccc1NCc1ccco1 | -1.9 | 3.4 | 59.0* | -1.6 | 0.8 | 50.2* | 32.1*
Cc1ccccc1-c1nc2cc(NC(=O)C3CC3)ccc2o1 | 16.1 | 0.5 | 106.7* | -4.1 | nt | 16.6 | 15.0*
CCS(=O)(=O)Nc1ccccc1C(N)=O | -3.2 | -0.8 | 43.8* | -3.5 | 0.9 | 14.4 | -0.3 | GDH-TPI dose=4.35*
O=C(O)c1c(-c2ccccc2)c2oc3ccccc3c2[nH]c1=O | 17.0 | -4.8 | 107.9* | -4.4 | -1.9 | 89.7* | 70.4*
NNC(=O)c1sc(-c2ccccc2)cc1N | 10.2 | 9.4 | 40.7* | -7.5 | -0.7 | -0.6 | -2.7
CCC(C)CN1C(=O)CN(S(C)(=O)=O)CC1(C)C(=O)NCc1ccccc1 (stereo unspecified) | nt | nt | nt | 3.2 | nt | nt | nt
CC(C)Cc1nc(C#N)c(N2CCC(C(N)=O)CC2)o1 | -1.5 | 2.8 | -2.6 | 5.6 | -1.8 | nt | nt
N#Cc1c(-c2ccc(F)cc2)c2c([nH]c1=O)-c1ccccc1OC2 | -7.7 | 8.1 | 104.6* | 7.8 | -35.7 | + | +
Cn1cccc1CC(=O)NN=Cc1cccc(F)c1 | nt | nt | nt | -1.5 | nt | nt | nt
CC(C)C(=O)Nc1sc2c(c1-c1nc3ccccc3[nH]1)CCCC2 | 14.2 | -5.4 | 43.2* | 1.9 | 3.2 | + | 181.8*
COC(=O)c1oc2ccccc2c1N | 14.7 | -4.5 | 6.2 | 1.6 | 0.0 | nt | nt
CCc1ccc(-c2cc(C)no2)cc1S(=O)(=O)Nc1ccc(C)cn1 | 3.1 | 9.9 | 30.6* | 8.1 | 3.6 | 3.9 | 0.9
CC(=O)N1[C@@H](CO)[C@@H](c2ccc(-c3cccc(F)c3)cc2)[C@@H]1CNCC1CCC1 | nt | nt | nt | -6.2 | nt | nt | nt
Cc1ccc(-c2cc(-c3ccc(F)cc3)c(C#N)c(N)n2)o1 | 2.5 | 2.3 | 46.8* | -7.1 | -26.1 | + | 173.4*
O=C(c1cc(COc2cccc3cnccc23)on1)N1CCCC(CCCO)C1 (stereo unspecified) | 3.8 | 17.1 | 29.8* | 15.0 | 3.5 | 192.1* | 132.5*
COc1ccc(/C=C(\C#N)C(=O)OCC(=O)NC(C)c2ccccc2)cc1 (stereo unspecified) | 12.3 | -0.9 | -3.7 | 0.3 | 0.6 | nt | nt
CCOc1ccc(N(CC(=O)Nc2c(C)cccc2C)S(=O)(=O)c2c(C)[nH]c(=O)[nH]c2=O)cc1 | 17.3 | 6.8 | 90.6* | -0.2 | -1.2 | 84.7* | 53.4*
COc1ccc(C(C(=O)N(C)C2CCCC2)N(Cc2ccc(F)cc2)C(=O)c2sccc2Cl)cc1OC (stereo unspecified) | nt | nt | nt | 2.3 | nt | nt | nt
